# Screens from PubChem BioAssay.
# TGFb inhibitor: TGF-b pathway inhibition; HepG2 CAGA-GFP TGF-b/SMAD3 reporter, GFP fluorescence, 18 h; TGF-beta stimulated, 500 pg/mL final; 1.2% of 410,000 active; Potency, µM (highest dose often 46.1 µM), inactives show top-dose activity, negative = inhibition, usual class: inhibitors; further: potency means the concentration at half of the fitted maximal effect; on the % scale 0 is the no-effect control and ±100 the full control effect; nearly all actives have a fitted effect of over 65% in size
#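 Smad-responsive CAGA-GFP expression was quantified in HEPG2 cells exposed to compounds and 500 pg/mL final TGF-beta for 18 h at 37 degrees C; unstimulated wells defined full inhibition.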
# IL1B secr inh: inflammasome signaling inhibition, IL-1 beta readout; THP-1 LPS/ATP IL-1B secretion, AlphaLISA, 16 h; hits give low values; activity change, % at 57.5 µM; 4.7% of 360,000 active; AID 743279; in the data active means activity change below about -50%; inconclusive means mostly about -30% to -49%; further: on the % scale 0 is the no-effect control and ±100 the full control effect
#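 Secreted IL-1B measured by AlphaLISA bead assay after 16 h compound exposure of THP-1 cells; compounds (final up to 57.5 uM) added 1 h before LPS (250 ng/mL) and ATP (1.25 mM) stimulation; lower signal means less secretion.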
# HepG2 tox: kills HepG2 cells in TGF-b inhibitor counter-screen; HepG2 CAGA-GFP viability, ATP luminescence, 18 h; Potency, µM (top dose mostly 46.1 µM), without a hit: top-dose activity change, negative = cytotoxicity, actives largely listed as cytotoxic; 0.76% of 410,000 active; AID 588856; further: potency means the concentration at half of the fitted maximal effect
#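 HepG2 CAGA-GFP cells (1000/well, DMEM with 1% FBS) received compound, then TGF-beta at 500 pg/mL final, and were incubated 18 hours at 37 degrees C. Viability was read by CellTiter-Glo luminescence. Media-only wells were set as complete cell-killing and DMSO as no toxicity.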
# TDP1 block: TDP1 (human) enzyme inhibition; Potency, µM (top dose mostly 130 µM), inactives show at the top dose activity change, negative = inhibition, actives largely listed as inhibitors; 0.28% of 350,000 active; Q9NUW8; AID 485290; recombinant TDP1, AlphaScreen DNA substrate cleavage; further: potency means the concentration at half of the fitted maximal effect; on the % scale 0 is the no-effect control and ±100 the full control effect; nearly all actives have a fitted effect of over 40% in size
# Target sequence (Q9NUW8 whole entry, looked up): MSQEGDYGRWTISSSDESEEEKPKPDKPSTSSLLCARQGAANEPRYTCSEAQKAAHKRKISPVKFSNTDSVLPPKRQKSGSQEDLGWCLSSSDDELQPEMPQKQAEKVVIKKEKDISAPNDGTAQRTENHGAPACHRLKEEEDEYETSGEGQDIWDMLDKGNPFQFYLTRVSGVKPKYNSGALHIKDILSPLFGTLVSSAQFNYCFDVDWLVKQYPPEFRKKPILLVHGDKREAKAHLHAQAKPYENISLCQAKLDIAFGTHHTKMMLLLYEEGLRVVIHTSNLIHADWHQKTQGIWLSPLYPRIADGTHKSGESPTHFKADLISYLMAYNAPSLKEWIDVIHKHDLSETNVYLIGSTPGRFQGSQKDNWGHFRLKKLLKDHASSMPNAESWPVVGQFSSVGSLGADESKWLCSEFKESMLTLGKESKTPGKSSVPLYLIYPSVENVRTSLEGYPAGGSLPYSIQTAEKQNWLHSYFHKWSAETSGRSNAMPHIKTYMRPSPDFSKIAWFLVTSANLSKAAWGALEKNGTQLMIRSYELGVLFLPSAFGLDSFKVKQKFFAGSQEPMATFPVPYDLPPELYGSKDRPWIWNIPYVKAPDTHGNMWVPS
#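 Here, a 5' biotin and 3' phosphotyrosine-FITC DNA oligonucleotide reports Tdp1 activity: intact substrate bridges AlphaScreen beads, while cleavage leaves a 3' phosphate and drops signal. All incubations at room temperature.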
# DT40 TDP1 CPT: DT40-hTDP1 cell growth loss with CPT | chicken DT40 Tdp1-/-;hTDP1 cells + 20 nM CPT, ATP luminescence, 48 h | Potency, µM (series often up to 46.2 µM), for inactives: at the top dose activity change, negative = growth inhibition, hits mostly inhibitors | 12% of 420,000 active; further: potency means the concentration at half of the fitted maximal effect; on the % scale 0 is the no-effect control and ±100 the full control effect; nearly all actives have a fitted effect of over 55% in size
#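 Chicken DT40 Tdp1-/- cells complemented with human TDP1, 400 cells/well, exposed to compounds plus 20 nM camptothecin for at least 48 h at 37 C; viability read as ATP content by CellTiter-Glo luminescence.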
# TDP1 cell noCPT: qHTS for Inhibitors of human tyrosyl-DNA phosphodiesterase 1 (TDP1): qHTS in cells in absence of CPT; DT40 Tdp1-/- hTDP1 cells, no CPT, ATP luminescence, 48 h; Potency, µM (doses to about 46.2 µM), for inactives: at the highest dose activity change, negative = growth inhibition, usual class: inhibitors; 15% of 420,000 active; AID 686978, 2013; further: potency means the concentration at half of the fitted maximal effect; on the % scale 0 is the no-effect control and ±100 the full control effect; nearly all actives have a fitted effect of over 55% in size
#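 Growth kinetics read by CellTiter-Glo luminescence after ≥48 hr at 37 °C. Cells: DT40 Tdp1-/- stably carrying human TDP1, 400 per well, compound exposure in the absence of CPT (DMSO vehicle).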
# Numbers without * were called inactive; u = inconclusive; x = no result shown; ! = not confirmed by another sample; [ ] = remark or other dose. Rows were chosen to be rich in hits. Some 18% of all compounds tested hit in one or more screens of this group. Unless noted, the call rests on the fitted dose curve; in most records, active means well fitted curve in the direction sought with a large enough effect; inconclusive means small, poorly fitted or top-dose-only effect, or another doubt; inactive means no such curve, though single readings can be large; an effect the other way counts as inactive or inconclusive.
SMILES,TGFb inhibitor,IL1B secr inh,HepG2 tox,TDP1 block,DT40 TDP1 CPT,TDP1 cell noCPT
Cc1cccc(N2CCN(C(=O)c3cc(C)oc3C)CC2C)c1 (configuration not stated),-6%,u,0%,3%,u,16µM*
C=CCn1c(SCC(=O)NCC)nnc1-c1cc2c(s1)CCC(CC)C2 (configuration not stated),11%,-12,-18%,-3%,23µM*,16µM*
Cc1cccc(-c2noc(-c3ccc(N4CCN(C)CC4)c([N+](=O)[O-])c3)n2)c1,12%,x,6%,9%,u,23µM*
CC(=O)Nc1ccc(Cl)cc1C(=O)c1ccc[nH]1,6%,11,0%,x,16%,-5%
CC1Cc2cc(S(=O)(=O)N3CCCC(C(=O)N4CCCCC4)C3)ccc2N1C(=O)C1CC1 (configuration not stated),-20%,-5,-11%,3%,-23%,-28%
N#Cc1ccccc1NC(=O)CSc1cn[nH]n1,25%,6,-17%,3%,-7%,-5%
CCN(CC)c1ccc(C(=O)NN)cc1,2%,-52*,-2%,-3%,28%,-3%
CN(c1ccccc1)S(=O)(=O)c1cccc(NC(=O)CC(C)(C)C)c1,-2%,-23,-10%,2%,16µM*,15µM*
CCOC(=O)[C@@H](C)N(C(=O)OC(C)(C)C)S(=O)(=O)N(Cc1ccccc1)[C@H](C(=O)OC)C(C)C,10µM*!,57,-31%,x,23µM*,u
Cc1c(C(=O)N2CCCC(c3ccccc3)C2)sc2ncnc(NCCc3ccccn3)c12 (configuration not stated),x,x,x,x,16%[9.04 µM],-14%
CCc1ccccc1N(C(C)=O)c1nc(CCl)cs1,10%,-15,-9%,6%,15µM*,23µM*
CNc1cccc2c1C(=O)c1ccccc1C2=O,-5%,-52*,-11%,7%,-23%,u
CSc1nnc(NC(=O)c2nc(S(=O)(=O)Cc3cccc(C)c3)ncc2Cl)s1,u,-102*,-76%,6%,8.2µM*,8.2µM*
O=C(NCC1CCCO1)C1CCCN(S(=O)(=O)c2ccc(Cl)cc2)C1 (configuration not stated),-5%,32,-6%,-4%,9%,-7%
CCCCC(CC)CNC(=O)Cn1c(=O)[nH]c2ccsc2c1=O (configuration not stated),-13%,-9,-12%,5%,0%,-4%
CC(=O)c1cccc(NS(=O)(=O)c2ccc(NC(=O)N3CCCCC3)cc2)c1,-16%,9,6%,5%,5.2µM*,9.2µM*
Cn1ccnc1SCC(=O)N1CCc2ccccc21,-24%,-3,-17%,4%,2%,16%
COc1ccc(Br)cc1/C=N/NC(=O)Cn1nnnc1N,u,29,-50%,0%,u,u
Cc1ccc(C)c(NC(=O)c2nc(S(=O)(=O)Cc3ccc(F)cc3)ncc2Cl)c1,3.5µM*,x,3.5µM*,7%,1.5µM*,2.1µM*
COc1ccc(/C(C)=N/Nc2cccc(C(=O)O)c2)cc1OC,3%,-1,-6%,-3%,0%,-2%
Cc1ncc2c(c1CNS(=O)(=O)N(C)C)CCN(C(=O)/C=C/c1ccccc1)C2,x,x,x,x,6%[9.04 µM],-9%
C=CCN1CCN(C(c2cccc(OC)c2OC)c2nnnn2CCC(C)C)CC1 (configuration not stated),4%,6,-19%,6%,26µM*,23µM*
COc1ccc(C(NC(=O)C(C)C)c2c(O)ccc3ccccc23)cc1 (configuration not stated),-27%,8,-25%,6%,u,u
CN(C)c1ccc(CNC(=O)c2cnc3sc(N4CCCCCC4)nn3c2=O)cc1,-7%,x,-5%,7%,-14%,u
Cc1cc(C)c(NC(=O)c2cc(S(=O)(=O)N3CCN(c4ccccc4F)CC3)ccc2F)c(C)c1,-17%,x,0%,3%,u,4.1µM*
SMILES,TGFb inhibitor,IL1B secr inh,HepG2 tox,TDP1 block,DT40 TDP1 CPT,TDP1 cell noCPT
Cc1nc(Sc2ccc(Br)cc2)c(C#N)c(C)c1[N+](=O)[O-],u,-105*,-11%,8%,21µM*,9.2µM*
CC(C)CNC(=O)c1cccc(NC(=O)COc2ccc([N+](=O)[O-])cc2)c1,-23%,-8,-19%,-4%,13µM*,23µM*
N#Cc1cc([N+](=O)[O-])ccc1NC(=O)CSc1n[nH]c(=O)[nH]c1=O,-7%,23,-2%,1%,-18%,-16%
Cc1ccc(NC(=O)CSc2cn(CC(=O)N3CCCCCC3)c3ccccc23)cc1,-2%,x,-2%,1%,-23%,u
Nc1ccc(C#Cc2ccc3sc4ccccc4c(=O)c3c2)cc1,-18%,16,-35%,x,-6%,-29%
Cc1ccccc1NC(=O)CSc1n[nH]c(-c2ccccn2)n1,-17%,152,-33%,4%,18µM*,u
CCCCOc1ccc(C2CCC(C(C)=O)C(C)C2)cc1 (configuration not stated),2%,-4,-33%,-3%,u,23µM*
CNc1ccc(-c2nc3ccccc3s2)cc1,x,x,x,5%,x,x
CCc1c(C)nc(SCC(=O)N2CC(C)OC(C)C2)[nH]c1=O (configuration not stated),1%,-8,-3%,0%[0.505 µM],1%,-2%
COc1ccc(-c2nc3ccc([N+](=O)[O-])cc3[nH]2)cc1,-10%,-7,-2%,-2%,u,u
CCN(Cc1ccc2c(c1)OCCO2)C(=O)CN1C(=O)NC2(CCCCC2)C1=O,u,-3,-17%,1%,-9%,8%
Cc1ccc(NC(=S)NCC2CCN(C(C)c3ccccc3)C2)cc1 (configuration not stated),-2%,u,-22%,0%,21µM*,16µM*
CCCCCC(=O)Nc1nc(C)c(-c2csc(Nc3ccccc3OCC)n2)s1,1%,3,-3%,9%,u,u
